Among the data in publication PMC4081100, “A DNA-binding-site landscape and regulatory network analysis for NAC transcription factors in Arabidopsis thaliana” are binding signal values, retold here.

Common to all, as to test: universal protein binding microarray (PBM); transcription factors of Arabidopsis thaliana; high values mean tight binding
Conditions in all cases: protein: recombinant; tags: GST; chain copies: 2; dsDNA, one strand shown

One assay addresses T1, GST-ANAC092(1-176) (Arabidopsis thaliana, UniProt Q9FKA0 1-176).
T1 sequence: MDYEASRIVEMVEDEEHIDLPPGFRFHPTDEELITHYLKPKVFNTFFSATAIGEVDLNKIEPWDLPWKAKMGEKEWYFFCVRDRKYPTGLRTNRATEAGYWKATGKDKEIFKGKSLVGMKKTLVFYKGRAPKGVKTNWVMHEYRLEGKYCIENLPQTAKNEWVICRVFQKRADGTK
In outline:
(§1)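 Binding is expressed as the normalised enrichment score (E-score). Proteins carrying a GST tag, whether NAC-domain, full-length or DNA-binding-domain forms, were induced in cells, and zinc acetate was added for zinc-finger proteins. After purification on glutathione–Sepharose 4B and quantification by A280 or anti-GST western blot, each was applied in duplicate at 200 to 500 nM final to custom all-10-mer Agilent 4 × 180K arrays made double-stranded by primer extension. Gapped and ungapped 8-mers were scored.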

The target in the next assay is T2, GST-ANAC019 NAC domain (Arabidopsis thaliana, UniProt Q9C932 14-162).
T2 sequence: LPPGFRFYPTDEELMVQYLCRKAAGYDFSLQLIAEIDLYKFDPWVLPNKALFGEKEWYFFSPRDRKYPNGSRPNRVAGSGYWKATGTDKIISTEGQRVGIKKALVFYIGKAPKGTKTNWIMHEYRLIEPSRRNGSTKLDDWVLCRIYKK
The gist of the method:
as §1

A further assay addresses T3, GST-ANAC055(1-171) (Arabidopsis thaliana, UniProt Q9LDY8 1-171).
T3 sequence: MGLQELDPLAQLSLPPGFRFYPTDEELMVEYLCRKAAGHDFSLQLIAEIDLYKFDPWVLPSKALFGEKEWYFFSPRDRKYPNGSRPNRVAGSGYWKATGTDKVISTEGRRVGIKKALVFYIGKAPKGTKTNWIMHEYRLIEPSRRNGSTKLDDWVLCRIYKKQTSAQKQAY
The gist of the method: as §1

A further assay concerns the target T4, GST-ATAF1 NAC domain (Arabidopsis thaliana, UniProt Q39013 7-158).
T4 sequence: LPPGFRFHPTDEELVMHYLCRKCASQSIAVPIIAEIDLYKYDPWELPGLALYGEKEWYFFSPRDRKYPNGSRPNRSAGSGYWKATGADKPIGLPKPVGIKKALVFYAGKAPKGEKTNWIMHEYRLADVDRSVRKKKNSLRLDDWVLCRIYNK
The gist of the method:
as §1

Assay [1] deals with T5, GST-ANAC092(1-285) full length (Arabidopsis thaliana, UniProt Q9FKA0 1-285).
T5 sequence: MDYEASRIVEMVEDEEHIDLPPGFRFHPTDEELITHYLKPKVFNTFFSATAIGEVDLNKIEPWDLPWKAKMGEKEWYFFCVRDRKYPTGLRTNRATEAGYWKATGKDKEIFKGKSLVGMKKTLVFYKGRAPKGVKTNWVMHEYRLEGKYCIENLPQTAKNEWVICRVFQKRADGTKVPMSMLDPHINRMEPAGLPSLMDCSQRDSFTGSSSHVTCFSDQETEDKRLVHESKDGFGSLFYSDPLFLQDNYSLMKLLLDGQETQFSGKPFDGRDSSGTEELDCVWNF
In outline:
as §1

Another assay has as its target T6, GST-NAP(1-166) (Arabidopsis thaliana, UniProt O49255 1-166).
T6 sequence: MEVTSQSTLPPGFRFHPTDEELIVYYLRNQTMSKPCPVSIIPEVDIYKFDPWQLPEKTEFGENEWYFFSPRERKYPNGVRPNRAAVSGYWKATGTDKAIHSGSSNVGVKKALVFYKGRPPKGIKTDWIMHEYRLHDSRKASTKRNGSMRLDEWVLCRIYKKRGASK
The gist of the method:
as §1

Another assay deals with T7, GST-NST2(1-184) (Arabidopsis thaliana, UniProt Q9M274 1-184).
T7 sequence: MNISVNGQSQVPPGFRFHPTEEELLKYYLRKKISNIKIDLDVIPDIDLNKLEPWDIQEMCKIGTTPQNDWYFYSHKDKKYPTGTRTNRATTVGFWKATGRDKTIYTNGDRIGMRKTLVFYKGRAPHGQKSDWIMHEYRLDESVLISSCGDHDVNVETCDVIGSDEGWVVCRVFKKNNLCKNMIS
In outline: as §1

For the next assay, the target named is T8, GST-NTL8 NAC domain (Arabidopsis thaliana, UniProt Q9XIN7 14-156).
T8 sequence: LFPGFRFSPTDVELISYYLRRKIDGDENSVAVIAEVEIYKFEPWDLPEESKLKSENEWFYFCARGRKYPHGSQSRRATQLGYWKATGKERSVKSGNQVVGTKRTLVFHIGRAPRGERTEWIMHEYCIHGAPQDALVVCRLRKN
In outline: as §1

The next assay has as its target T9, GST-SND1(1-203) (Arabidopsis thaliana, UniProt Q9LPI7 1-203).
T9 sequence: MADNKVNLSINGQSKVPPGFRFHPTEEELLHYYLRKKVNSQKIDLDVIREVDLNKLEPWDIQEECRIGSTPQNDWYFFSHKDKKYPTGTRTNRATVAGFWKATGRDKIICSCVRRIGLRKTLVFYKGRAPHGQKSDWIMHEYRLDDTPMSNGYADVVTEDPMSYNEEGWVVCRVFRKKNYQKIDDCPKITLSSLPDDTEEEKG
In outline:
as §1

In the next assay the target is T10, GST-VND3 NAC domain (Arabidopsis thaliana, UniProt Q9FH59 12-162).
T10 sequence: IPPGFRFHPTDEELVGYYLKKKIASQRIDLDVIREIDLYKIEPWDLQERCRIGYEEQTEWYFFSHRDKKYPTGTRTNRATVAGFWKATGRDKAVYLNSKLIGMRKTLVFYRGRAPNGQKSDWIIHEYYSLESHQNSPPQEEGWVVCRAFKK
The gist of the method: as §1

The target of a further assay is T11, GST-VND7 NAC domain (Arabidopsis thaliana, UniProt Q9C8W9 9-158).
T11 sequence: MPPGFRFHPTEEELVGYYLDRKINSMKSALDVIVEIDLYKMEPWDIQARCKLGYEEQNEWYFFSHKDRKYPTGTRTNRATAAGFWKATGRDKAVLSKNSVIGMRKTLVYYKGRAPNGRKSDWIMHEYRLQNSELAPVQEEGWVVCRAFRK
The gist of the method:
as §1

In the case of CACGCAAC, the binding signal with GST-ANAC092(1-176) was found to be 0.496 E-score; with GST-ANAC019 NAC domain it was 0.486 E-score; with GST-ANAC055(1-171), 0.463 E-score; with GST-ATAF1 NAC domain it was 0.437 E-score; in assay [1], 0.498 E-score; in the assay with GST-NAP(1-166) it was 0.489 E-score. In addition, the binding signal turned out to be 0.444 E-score with GST-NST2(1-184); 0.181 E-score with GST-NTL8 NAC domain; 0.482 E-score with GST-SND1(1-203); 0.476 E-score with GST-VND3 NAC domain; 0.484 E-score with GST-VND7 NAC domain.
As for TGCGTACA, the binding signal turned out to be 0.372 E-score in the assay with GST-ANAC092(1-176); 0.307 E-score with GST-ANAC019 NAC domain; 0.288 E-score in the assay with GST-ANAC055(1-171); 0.272 E-score in the assay with GST-ATAF1 NAC domain; 0.437 E-score in [1]; 0.289 E-score with GST-NAP(1-166). For the same sequence, the binding signal in the assay with GST-NST2(1-184) came to 0.279 E-score; in the assay with GST-NTL8 NAC domain, 0.0577 E-score; with GST-SND1(1-203), 0.393 E-score; with GST-VND3 NAC domain it was 0.305 E-score; in the assay with GST-VND7 NAC domain, 0.281 E-score.
For GTGCCGTA, the binding signal with GST-ANAC092(1-176) was 0.427 E-score; with GST-ANAC019 NAC domain it was 0.467 E-score; in the assay with GST-ANAC055(1-171) it was 0.432 E-score; in the assay with GST-ATAF1 NAC domain, 0.413 E-score; in assay [1] it was 0.449 E-score; with GST-NAP(1-166) it was 0.412 E-score. Besides, the binding signal is 0.263 E-score in the assay with GST-NST2(1-184); 0.102 E-score in the assay with GST-NTL8 NAC domain; 0.377 E-score in the assay with GST-SND1(1-203); 0.443 E-score in the assay with GST-VND3 NAC domain; 0.453 E-score with GST-VND7 NAC domain.
As for ACGCAATG, the binding signal with GST-ANAC092(1-176) amounted to 0.452 E-score; in the assay with GST-ANAC019 NAC domain, 0.32 E-score; in the assay with GST-ANAC055(1-171), 0.21 E-score; with GST-ATAF1 NAC domain, 0.162 E-score; in [1], 0.456 E-score; with GST-NAP(1-166), 0.35 E-score. Moreover, the binding signal was determined as 0.359 E-score in the assay with GST-NST2(1-184); 0.0941 E-score in the assay with GST-NTL8 NAC domain; 0.437 E-score with GST-SND1(1-203); 0.314 E-score with GST-VND3 NAC domain; 0.311 E-score with GST-VND7 NAC domain.
For the sequence CACGTAAC, the binding signal in the assay with GST-ANAC092(1-176) worked out at 0.466 E-score; in the assay with GST-ANAC019 NAC domain, 0.479 E-score; with GST-ANAC055(1-171), 0.452 E-score; in the assay with GST-ATAF1 NAC domain, 0.436 E-score; in [1] it was 0.467 E-score; with GST-NAP(1-166), 0.468 E-score. Further, the binding signal with GST-NST2(1-184) worked out at 0.279 E-score; with GST-NTL8 NAC domain it was 0.242 E-score; with GST-SND1(1-203) it was 0.321 E-score; with GST-VND3 NAC domain it was 0.44 E-score; with GST-VND7 NAC domain it was 0.47 E-score.
As to CTACGCAA, the binding signal with GST-ANAC092(1-176) was 0.427 E-score; with GST-ANAC019 NAC domain, 0.316 E-score; in the assay with GST-ANAC055(1-171) it was 0.207 E-score; with GST-ATAF1 NAC domain, 0.267 E-score; in [1], 0.447 E-score; in the assay with GST-NAP(1-166), 0.196 E-score. In addition, the binding signal with GST-NST2(1-184) is 0.364 E-score; with GST-NTL8 NAC domain it was 0.126 E-score; with GST-SND1(1-203) it was 0.488 E-score; in the assay with GST-VND3 NAC domain it was 0.365 E-score; in the assay with GST-VND7 NAC domain, 0.349 E-score.
For ACACGCCA, the binding signal in the assay with GST-ANAC092(1-176) stood at 0.487 E-score; in the assay with GST-ANAC019 NAC domain it was 0.382 E-score; with GST-ANAC055(1-171), 0.298 E-score; with GST-ATAF1 NAC domain, 0.227 E-score; in assay [1], 0.492 E-score; with GST-NAP(1-166), 0.294 E-score. Also, the binding signal came out at 0.313 E-score with GST-NST2(1-184), 0.379 E-score in the assay with GST-SND1(1-203), 0.22 E-score in the assay with GST-VND3 NAC domain and 0.257 E-score with GST-VND7 NAC domain.
